Data as given in PubChem BioAssay (NCATS).
Records with an inconclusive call do not appear. Activity calls are given as the source filed them. Unless noted, calls come from the whole dose curve; as a rule, active = well fitted curve in the direction sought with a large enough effect; inconclusive = small, poorly fitted or top-dose-only effect, or another doubt; inactive = no such curve, though single readings can be large; an effect the other way counts as inactive or inconclusive.

Key:
[1] = Cell Viability - Jurkat (AID 426;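 active = dose-dependent loss of cell ATP signal giving a full or clear fitted curve, ranked by lower potency value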;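 note: potency is the fitted concentration of half-maximal effect; cells exposed to compound for 40 hours at 37 °C before ATP read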); conditions: qHTS
Procedure, shortened: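 Cells of the human T-cell leukemia line Jurkat (E6-1) are seeded at 5000 per well, treated with compound across a concentration range for 40 hours at 37 °C, then lysed with CellTiter-Glo; luminescence reports ATP.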

[2] = MultiTox-Fluor Cytotoxicity Assay - LYMP1-002 - Dead Cells (AID 960); conditions: LYMP1-002 lymphoblastoid cells, dead-cell protease fluorescence; series mostly up to 46.1 µM;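 note: cells exposed to compound for 16 h at 37 °C; nearly all actives have a fitted effect of over 60% in size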
Procedure, shortened: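 Cells were plated, rested 5 hr, then treated with compound dilution series for 16 hr at 37 C. After adding substrate reagent and 60 min at room temperature, dead-cell protease fluorescence gave concentration-response curves fitted by the Hill equation.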

[3] = Cell Viability - LYMP1-003 - Assay at 40 hr (AID 964); conditions: LYMP1-003 lymphoblastoid viability; series mostly up to 92.2 µM; note: nearly all actives have a fitted effect of over 60% in size
Procedure, shortened: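 Luminescent ATP signal (CellTiter-Glo) served as the viability read-out after 40 hr compound treatment of human lymphoblastoid LYMP1-003 cells at 37 C. Decreases in ATP were fitted with the Hill equation to give AC50.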

[4] = Cell Viability - LYMP2-003 (AID 965); conditions: LYMP2-003 lymphoblastoid cell viability; series mostly up to 92.2 µM;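 note: cells exposed to compounds for 24 h before reading; nearly all actives have a fitted effect of over 50% in size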
Procedure, shortened: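 Seed 2500 lymphoblastoid cells/well; incubate 5 hr, 37 C; add compounds; incubate 24 hr, 37 C; add CellTiter-Glo, 30 min RT; read luminescence. AC50 from Hill fit.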

[5] = Cell Viability - LYMP2-005 (AID 967); conditions: LYMP2-005 lymphoblastoid cell viability; series mostly up to 92.2 µM;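 note: cells exposed to compound for 24 h at 37 °C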
Procedure, shortened: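 Acute cytotoxicity is scored as a concentration-dependent drop in intracellular ATP in human lymphoblastoid LYMP2-005 cells after 24 h compound treatment. ATP is quantified by luciferase luminescence, and AC50 is derived by Hill-equation modelling.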

[6] = Cell Viability - LYMP2-011 (AID 969); conditions: LYMP2-011 lymphoblastoid cells viability; series mostly up to 92.2 µM; note: nearly all actives have a fitted effect of over 60% in size
Procedure, shortened: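 In this qHTS cytotoxicity format, compounds are tested across concentrations on human lymphoblastoid cells in complete medium for 24 hours at 37 C. Viability is taken as cellular ATP measured by luciferase luminescence.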

[7] = Cell Viability - LYMP2-013 (AID 970); conditions: LYMP2-013 lymphoblastoid cells viability; series mostly up to 92.2 µM;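 note: cells exposed to compound for 24 h at 37 °C; nearly all actives have a fitted effect of over 55% in size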
Procedure, shortened: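 Cytotoxicity is scored as a concentration-dependent drop in intracellular ATP in human lymphoblastoid cells after 24 hr compound exposure at 37 C. ATP is quantified by luciferase luminescence, and AC50 values come from Hill-equation modeling.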

[8] = Cell Viability - LYMP2-017 (AID 972); conditions: LYMP2-017 lymphoblastoid cell viability; series mostly up to 92.2 µM; note: nearly all actives have a fitted effect of over 55% in size
Procedure, shortened: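 Cytotoxicity is scored as a concentration-dependent drop in cellular ATP in a human lymphoblastoid line after 24 hr treatment at 37 C. Values are AC50s from Hill-equation modelling.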

[9] = Cell Viability - LYMP2-019 (AID 973); conditions: LYMP2-019 lymphoblastoid cell line viability; series mostly up to 92.2 µM;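 note: cells exposed to compound for 24 h at 37 °C; nearly all actives have a fitted effect of over 55% in size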
Procedure, shortened: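 Cytotoxicity is scored as a concentration-dependent drop in cellular ATP after cells (2500/well) receive compound for 24 hr at 37 C. Tetraoctylammonium bromide serves as positive control.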

[10] = Cell Viability - LYMP2-021 (AID 974); conditions: LYMP2-021 lymphoblastoid cells viability; series mostly up to 92.2 µM;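 note: compound exposure lasts 24 hours at 37 °C; nearly all actives have a fitted effect of over 55% in size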
Procedure, shortened: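 Loss of cellular ATP, measured with a luciferase-based CellTiter-Glo readout, serves as the toxicity signal in human lymphoblastoid cells treated for 24 hours at 37 C. Potency is reported as AC50 from a standard Hill model.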

[11] = Cell Viability - LYMP2-023 (AID 975); conditions: LYMP2-023 lymphoblastoid cell viability; series mostly up to 92.2 µM; note: nearly all actives have a fitted effect of over 55% in size
Procedure, shortened: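 Steps: seed 2500 human lymphoblastoid cells per well, incubate 5 hr at 37 C, add compound for 24 hr at 37 C, add CellTiter-Glo, hold 30 min at room temperature, read luminescence. AC50 derived by Hill modelling.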

[12] = Cell Viability - LYMP2-010 (AID 981); conditions: LYMP2-010 lymphoblastoid cell viability, qHTS; series mostly up to 92.2 µM; note: nearly all actives have a fitted effect of over 55% in size
Procedure, shortened: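 Steps: seed 2500 LYMP2-010 cells per well; incubate 5 hr at 37 C; add compound; incubate 24 hr at 37 C; add CellTiter-Glo, wait 30 min at room temperature; read luminescence. Concentration-response fitted to Hill equation for AC50.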

[13] = Cell Viability - LYMP2-014 (AID 983); conditions: LYMP2-014 lymphoblastoid cells, viability qHTS; series mostly up to 92.2 µM;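 note: cells exposed to compound for 24 h at 37 °C; nearly all actives have a fitted effect of over 50% in size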
Procedure, shortened: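 Cells are plated at 2500/well and left 5 hr at 37 C. Compounds are added across a concentration range and incubated 24 hr at 37 C in complete medium. CellTiter-Glo is added, and luminescence is read after 30 min at room temperature.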

[14] = Cell Viability - LYMP2-016 (AID 984); conditions: LYMP2-016 lymphoblastoid cell viability, qHTS; series mostly up to 92.2 µM; note: nearly all actives have a fitted effect of over 55% in size
Procedure, shortened: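 Cells were seeded at 2500 per well and rested 5 hr before a 24 hr compound exposure at 37 C. Viability was then gauged as cellular ATP by luciferase luminescence, with AC50 values fitted to the Hill equation.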

[15] = Cell Viability - LYMP2-020 (AID 986); conditions: series mostly up to 92.2 µM
Procedure, shortened: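 Seed 2500 cells per well and incubate 5 hr at 37 C. Add compounds at a concentration series and incubate 24 hr at 37 C. Add CellTiter-Glo, wait 30 min at RT, read luminescence, and fit a Hill curve for AC50.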

[16] = Cell Viability - LYMP2-022 (AID 987); conditions: LYMP2-022 lymphoblastoid cell viability; series mostly up to 92.2 µM; note: nearly all actives have a fitted effect of over 55% in size
Procedure, shortened: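 Cells were seeded at 2500 per well, rested 5 hr at 37 C, and treated with titrated compounds for 24 hr at 37 C. Cellular ATP was then quantified by luciferase luminescence, and AC50 values were derived from Hill-modelled concentration-response curves.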

[17] = Cell Viability - LYMP2-024 (AID 988); conditions: LYMP2-024 lymphoblastoid cell viability; series mostly up to 92.2 µM; note: nearly all actives have a fitted effect of over 60% in size
Procedure, shortened: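 qHTS cytotoxicity, human lymphoblastoid line, complete medium; 24 h cpd treatment, 37 C; CellTiter-Glo ATP luminescence readout; tetraoctylammonium bromide positive control; AC50 via Hill fit.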

[18] = qHTS assay for small molecule disruptors of the mitochondrial membrane potential - 1 hr assay (AID 651754; calls by dose curve; note: nearly all actives have a fitted effect of over 35% in size); conditions: series mostly up to 92.2 µM
Procedure, shortened: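 Loss of mitochondrial potential shifts the cationic dye from red mitochondrial aggregates to green cytoplasmic monomers. Cells (HepG2) are treated with compound for 1 hr before a 30 min dye incubation at 37C.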

[19] = molecular target: Tumor necrosis factor (Homo sapiens) (UniProt P01375); test: qHTS assay to identify small molecules that stimulate Tumor Necrosis Factor-alpha (TNF-alpha) secretion (AID 651757; active = well fitted curve in the direction sought with a large enough effect in the signal ratio; the % refers to the signal ratio); conditions: Human cells, HTRF 665/615 ratio; series mostly up to 92.2 µM
Procedure, shortened: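 Human monocytic THP-1 cells are plated, treated with compound and held at 37 C for 17 hrs. Labeled anti-TNF-alpha antibody mixture is then added; after 3 hr at room temperature, TR-FRET signal reports secreted TNF-alpha.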

[20] = Cell Viability - LYMP2-001 (AID 921); conditions: LYMP2-001 lymphoblastoid cell viability; series mostly up to 92.2 µM;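 note: cells exposed to compound for 24 h at 37 °C; nearly all actives have a fitted effect of over 70% in size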
Procedure, shortened: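 Steps: seed 2500 lymphoblastoid cells/well; 5 hr, 37 C; add compound; 24 hr, 37 C; CellTiter-Glo reagent, 30 min room temperature; read luminescence. Concentration-response modeled by Hill equation for AC50.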

Measured: Potency

Sequence of Tumor necrosis factor (Homo sapiens) (P01375 whole entry, looked up): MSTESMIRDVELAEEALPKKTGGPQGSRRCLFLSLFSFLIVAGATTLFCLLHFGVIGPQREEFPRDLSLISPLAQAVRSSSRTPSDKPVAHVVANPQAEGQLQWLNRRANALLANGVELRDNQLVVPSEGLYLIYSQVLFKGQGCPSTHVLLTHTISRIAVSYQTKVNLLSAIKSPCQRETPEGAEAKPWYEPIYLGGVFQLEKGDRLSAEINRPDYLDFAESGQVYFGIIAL

c1ccc(-c2ccccc2)cc1
inactive: [1] > 92 µM | [2] | [3] | [4] | [5] | [6] | [7] | [8] | [9] | [10] | [11] | [12] | [13] | [14] | [15] | [16] | [17] | [18] | [19]

C=CCOC(=O)c1ccccc1N
inactive: [1] > 92 µM | [20] | [2] | [3] | [4] | [5] | [6] | [7] | [8] | [9] | [10] | [11] | [12] | [13] | [14] | [15] | [16] | [17] | [18] | [19]

Nc1ccc(Br)cc1
inactive: [1] > 92 µM | [20] | [2] | [3] | [4] | [5] | [6] | [7] | [8] | [9] | [10] | [11] | [12] | [13] | [14] | [15] | [16] | [17] | [18] | [19]

O=C=NC1CCCCC1
inactive: [1] > 92 µM | [20] | [2] | [3] | [4] | [5] | [6] | [7] | [8] | [9] | [10] | [11] | [12] | [13] | [14] | [15] | [16] | [17] | [18] | [19]

c1ccc2c(c1)CCCC2
inactive: [1] > 92 µM | [20] | [2] | [3] | [4] | [5] | [6] | [7] | [8] | [9] | [10] | [11] | [12] | [13] | [14] | [15] | [16] | [17] | [18] | [19]

CCOP(=S)(OCC)SCSC(C)(C)C
inactive: [1] > 92 µM | [20] | [2] | [3] | [4] | [5] | [6] | [7] | [8] | [9] | [10] | [11] | [12] | [13] | [14] | [15] | [16] | [17] | [18] | [19]

C=C(Cl)Cl
inactive: [1] > 92 µM | [20] | [2] | [3] | [4] | [5] | [6] | [7] | [8] | [9] | [10] | [11] | [12] | [13] | [14] | [15] | [16] | [17] | [18] | [19]
